In the library only some 8.1% were active in any assay of this set; here they are far more common.
ELG1 DNA repair = ELG1-dependent DNA repair inhibition. Potency, µM (highest dose often 46.1 µM), usual class: inhibitors. AID 504467. 330,000 compounds, 2.3% hits. HEK293T ELG1-luciferase reporter, luminescence, 16 h; DNA damage induced by 5-fluorouridine; also: nearly all actives have a fitted effect of over 55% in size
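Cells (2,000 per well) received 5-fluorouridine plus test compound or DMSO and were incubated 16 hr at 37 °C, 5% CO2. Luciferase activity was read by luminescence 30 min after ONE-Glo addition; signal suppression marked inhibition of damage-induced ELG1 function.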
SW480 rerep = induces DNA re-replication in SW480 colon adenocarcinoma cells. SW480 DNA re-replication, Hoechst DNA content imaging, 48 h. Potency, µM (top dose mostly 46.1 µM), most hits filed as activators. 340,000 compounds, 1.8% hits. AID 624297; also: nearly all actives have a fitted effect of over 55% in size
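Quantitative HTS format with DMSO vehicle controls; 48 hr drug incubation at 37 C, then 40 min Hoechst staining and scanning imager measurement at 405 nm excitation.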
KB-V1 cytotox = kills drug-selected multidrug resistant KB-V1 cells; Potency, µM (titrated, usually from 46.1 µM), hits mostly cytotoxic; KB-V1 MDR cells viability, CellTiter-Glo, 72 h; 400,000 compounds, 3.4% hits; also: nearly all actives have a fitted effect of over 60% in size
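KB-V1 cells (P-gp-expressing MDR subline of KB-3-1) in phenol-red-free DMEM with 10% FBS were exposed to library compounds over a concentration series for 72 h at 37 degrees C. Viability read by CellTiter-Glo luminescence; concentration-effect curves fitted after normalization.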
MCF10A rereplic = induces DNA re-replication in MCF 10a normal breast cells | MCF 10A DNA re-replication, Hoechst nuclear intensity, 48 h | AID 624296 | Potency, µM (highest dose often 46.1 µM), usual class: activators | 350,000 compounds, 2.9% hits; also: nearly all actives have a fitted effect of over 50% in size
KB-3-1 cytotox = kills parental KB-3-1 adenocarcinoma cells; KB-3-1 viability, CellTiter-Glo ATP luminescence, 72 h; Potency, µM (titrated, usually from 46.1 µM), actives largely listed as cytotoxic; 400,000 compounds, 1.4% hits; AID 1347075; also: nearly all actives have a fitted effect of over 60% in size
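72 h, 37 °C compound treatment of KB-3-1 parental cells; CellTiter-Glo added, 10 min, luminescence read. Data corrected against DMSO-only plates and normalized before curve fitting.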
Hits are given with their value; – = inactive; ? = inconclusive; · = no result shown; [ ] = dose if it differs, or a comment. Calls follow the shape of the dose curve; as a rule, active = well fitted curve in the direction sought with a large enough effect; inconclusive = small, poorly fitted or top-dose-only effect, or another doubt; inactive = no such curve, though single readings can be large; an effect the other way counts as inactive or inconclusive.

SMILES	ELG1 DNA repair	SW480 rerep	KB-V1 cytotox	MCF10A rereplic	KB-3-1 cytotox
O=C(CSc1ccc(Cl)cc1)Nc1ccc(-c2nc3ccccc3[nH]2)cc1	?	?	–	21µM	–
CCNC(=S)N/N=C/c1cc(C)n(-c2ccc(Cl)cc2)c1C	?	–	12µM	?	?
COc1ccc(/C(=N/O)C(C)(C)NO)cc1	–	–	–	–	–
CCOc1cc(Br)ccc1S(=O)(=O)NCc1ccccc1	–	–	15µM	–	–
Brc1ccc(OCCOCCOc2cccc3cccnc23)cc1	·	–	18µM	–	–
S=c1[nH]nc(-c2ccccc2)n1/N=C/c1ccc(-c2ccccc2Cl)o1	–	–	13µM	8.2µM	–
Cc1csc(NC(=O)CCCSc2nc3ccccc3s2)n1	?	–	?	18µM	–
O=C1C(=C(c2ccccc2)N2CCOCC2)Cc2ccccc21	·	·	?	·	7.31µM
Cc1cc(N2CCN(C(C(=O)NC3CCCC3)c3ccco3)CC2)c2ccccc2n1 (stereo not drawn)	·	·	?	·	–
Cc1cc(C)nc(N2CCN(c3nc(-c4ccccc4)nc4c3oc3ccccc34)CC2)n1	·	–	–	–	–
COc1ccc(N(CC(=O)NCCSc2ccccc2)S(=O)(=O)c2ccccc2)c(OC)c1	20.6µM	?	?	?	–
Cc1ccnc(SCCn2c(N3CCOCC3)nc3c2c(=O)[nH]c(=O)n3C)n1	·	–	–	–	–
Cn1c(=O)c2c(nc(CN3CCc4ccccc4C3)n2Cc2ccc(F)cc2)n(C)c1=O	·	?	9.2µM	–	–
O=C(/C=C/c1cn(-c2ccccc2)nc1-c1ccc2c(c1)OCCO2)NCCO	?	–	–	–	–
CCc1cc(-c2nnn(CCC3COCCO3)c2CC)ccc1-c1cn(Cc2ccccc2)nn1 (stereo not drawn)	·	·	1.84µM	·	?
CCCCNC(=O)c1cc2c(=O)n3cccc(C)c3nc2n1C	–	·	·	·	·
COc1cc2c(cc1OC)CN(C(=O)c1cc3ccccc3oc1=O)CC2	–	?	4.6µM	?	?
Cc1ccc(N(CC(=O)NC2CCCCC2)C(=O)c2ccc(C)s2)cc1	–	–	?	–	?
O=C(CN1CCOCC1)Nc1ccc(Oc2ccccc2)cc1	–	–	–	?	–
C=CCn1c(SCC(=O)NCc2ccco2)nnc1-c1ccc2ccccc2n1	?	–	7.3µM	–	–
Nc1ncnc2c1C1(CCCCC1)Cc1ccccc1-2	10µM	–	23µM	–	?
O=C(Cn1c(SCCOc2ccc(Cl)cc2)nc2ccccc21)N1CCCCC1	·	·	–	·	–
COc1ccc(-c2csc(N3CCN(S(=O)(=O)c4ccc5c(c4)NC(=O)CO5)CC3)n2)cc1	?	9.2µM	?	–	?
O=C(CN1CCOCC1)Nc1ncc(Cc2cccc(Cl)c2)s1	–	8.2µM	–	?	–
CCOc1ccc(-n2c(-c3ccc(Cl)cc3)c[n+]3c2SCC3)cc1	?	–	–	?	16µM
SMILES	ELG1 DNA repair	SW480 rerep	KB-V1 cytotox	MCF10A rereplic	KB-3-1 cytotox
CCCCCCCCN1C(=O)[C@H](CC(=O)N2CCN(C(=O)OCC)CC2)C[C@@]2(C(=O)OC)CCCCC=C12	·	·	?	·	–
CCC(=O)N(CCC(c1ccccc1)c1ccco1)Cc1cccs1 (stereo not drawn)	–	–	?	11.2µM	–
Cc1cccc(CN2C(=O)[C@H]3Cc4c([nH]c5ccccc45)C(C)(C)N3C2=O)c1	·	?	?	16µM	?
C=CCNC(=O)c1ccc(CSc2nc3ccccc3s2)cc1	–	–	–	–	–
C=C(C)COc1ccc(-c2nc(N)ncc2-c2ccc(OC)c(OC)c2)c(O)c1	–	–	–	?	–
CCC(=O)Nc1nnc(/C=C/c2ccc(OC)cc2)s1	?	?	–	–	–
COc1ccc(C2N(c3cccc(Cl)c3)C(=O)C3CCCN32)cc1 (stereo not drawn)	?	–	–	–	–

Screening results: PubChem, National Center for Advancing Translational Sciences (NCATS)
